Test results as given in PubChem BioAssay (NCATS).
Inconclusive results are not listed. Calls of active or inactive are those of the source. Calls follow the shape of the dose curve; as a rule, active = well fitted inhibition curve with a large enough effect; inconclusive = small, poorly fitted or top-dose-only effect; inactive = flat fitted curve, though single readings scatter.

Legend:
P94_40 = test: qHTS profiling for inhibitors of Plasmodium falciparum proliferation (AID 504749); also: potency is read from the fitted curve at half-maximal effect; settings: P. falciparum in erythrocytes, SYBR Green DNA, 72 h; series mostly up to 28.7 µM
Procedure, shortened: (§1)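 Fluorescence of SYBR Green-bound parasite DNA, read at 485/535 nm, served as the growth measure. Infected erythrocytes were cultured with compound 72 h; artemisinin (0.29 uM) and DMSO wells defined the normalization range.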

PC15 = test: as above; settings: P. falciparum in erythrocytes, SYBR Green DNA, 72 h; series mostly up to 28.7 µM
Procedure, shortened: as §1

TAB109 = test: as above; settings: P. falciparum in erythrocytes, SYBR Green DNA, 72 h; series mostly up to 28.7 µM
Procedure, shortened: as §1

W2 = test: as above; settings: P. falciparum in erythrocytes, SYBR Green DNA, 72 h; series mostly up to 28.7 µM
Procedure, shortened: as §1

CRL-7250 = normal cell line; test: Cytotoxic Profiling of Annotated Libraries Using Quantitative High-Throughput Screening (AID 1296008); settings: Five cell lines viability, CellTiter-Glo ATP luminescence, 48-72 h; stronger effect = lower value; as to max response: % is scaled to controls: 0 for no effect and ±100 for the full control effect
Procedure, shortened: (§2)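 Compounds were pin-transferred onto cells and incubated 48 or 72 hr at 37 degree Celsius, 95% humidity. CellTiter-Glo was added, plates sat 10 min at room temperature, then ATP-coupled luminescence was imaged as the viability read-out.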

HEK293 = test: as above; settings: Five cell lines viability, CellTiter-Glo ATP luminescence, 48-72 h; max response: stronger effect = lower value
Procedure, shortened: as §2

ECU = test: qHTS profiling for inhibitors of Plasmodium falciparum proliferation (AID 504749); also: potency is read from the fitted curve at half-maximal effect; settings: P. falciparum in erythrocytes, SYBR Green DNA, 72 h; series mostly up to 28.7 µM
Procedure, shortened: as §1

FAB9 = test: as above; settings: P. falciparum in erythrocytes, SYBR Green DNA, 72 h; series mostly up to 28.7 µM
Procedure, shortened: as §1

GB4 = test: as above; settings: P. falciparum in erythrocytes, SYBR Green DNA, 72 h; series mostly up to 28.7 µM
Procedure, shortened: as §1

HB3 = test: as above; settings: P. falciparum in erythrocytes, SYBR Green DNA, 72 h; series mostly up to 28.7 µM
Procedure, shortened: as §1

ICS = test: as above; settings: P. falciparum in erythrocytes, SYBR Green DNA, 72 h; series mostly up to 28.7 µM
Procedure, shortened: as §1

JCK = test: as above; settings: P. falciparum in erythrocytes, SYBR Green DNA, 72 h; series mostly up to 28.7 µM
Procedure, shortened: as §1

N140 = test: as above; settings: P. falciparum in erythrocytes, SYBR Green DNA, 72 h; series mostly up to 28.7 µM
Procedure, shortened: as §1

P93_24 = test: as above; settings: P. falciparum in erythrocytes, SYBR Green DNA, 72 h; series mostly up to 28.7 µM
Procedure, shortened: as §1

PAD = test: as above; settings: P. falciparum in erythrocytes, SYBR Green DNA, 72 h; series mostly up to 28.7 µM
Procedure, shortened: as §1

PC26 = test: as above; settings: P. falciparum in erythrocytes, SYBR Green DNA, 72 h; series mostly up to 28.7 µM
Procedure, shortened: as §1

PC49 = test: as above; settings: P. falciparum in erythrocytes, SYBR Green DNA, 72 h; series mostly up to 28.7 µM
Procedure, shortened: as §1

SC27B = test: as above; settings: P. falciparum in erythrocytes, SYBR Green DNA, 72 h; series mostly up to 28.7 µM
Procedure, shortened: as §1

TAB113 = test: as above; settings: P. falciparum in erythrocytes, SYBR Green DNA, 72 h; series mostly up to 28.7 µM
Procedure, shortened: as §1

TAB165 = test: as above; settings: P. falciparum in erythrocytes, SYBR Green DNA, 72 h; series mostly up to 28.7 µM
Procedure, shortened: as §1
Also: nearly all actives have a fitted effect of over 60% in size.

C/C(=C\C(=O)OCCCCCCCCC(=O)O)C[C@@H]1OC[C@H](C[C@@H]2O[C@H]2[C@@H](C)[C@H](C)O)[C@@H](O)[C@H]1O
active: Potency (P94_40) 141 nM | Potency (TAB109) 141 nM | Potency (W2) 190 nM
inactive: Potency (PC15) | max response (CRL-7250) 4.39% | max response (HEK293) -15.8%

CCCCC
inactive: Potency (ECU) | Potency (FAB9) | Potency (GB4) | Potency (HB3) | Potency (ICS) | Potency (JCK) | Potency (N140) | Potency (P93_24) | Potency (P94_40) | Potency (PAD) | Potency (PC15) | Potency (PC26) | Potency (PC49) | Potency (SC27B) | Potency (TAB109) | Potency (TAB113) | Potency (TAB165)

O=C(CCCCCCCCCCCCC1CCCC1)Nc1ccc(S(=O)(=O)c2ccc(NC(=O)CCCCCCCCCCCCC3CCCC3)cc2)cc1
inactive: Potency (ECU) | Potency (FAB9) | Potency (GB4) | Potency (HB3) | Potency (ICS) | Potency (JCK) | Potency (N140) | Potency (P93_24) | Potency (P94_40) | Potency (PAD) | Potency (PC15) | Potency (PC26) | Potency (PC49) | Potency (SC27B) | Potency (TAB109) | Potency (TAB113) | Potency (TAB165) | Potency (W2)

S=C=Nc1ccc(N=C=S)cc1
inactive: Potency (ECU) | Potency (FAB9) | Potency (GB4) | Potency (HB3) | Potency (ICS) | Potency (JCK) | Potency (N140) | Potency (P93_24) | Potency (P94_40) | Potency (PAD) | Potency (PC15) | Potency (PC26) | Potency (PC49) | Potency (SC27B) | Potency (TAB109) | Potency (TAB113) | Potency (TAB165)

O=C1c2ccccc2C(=O)C1c1ccc(F)cc1
inactive: Potency (ECU) | Potency (FAB9) | Potency (GB4) | Potency (HB3) | Potency (ICS) | Potency (JCK) | Potency (N140) | Potency (P93_24) | Potency (P94_40) | Potency (PAD) | Potency (PC15) | Potency (PC26) | Potency (PC49) | Potency (SC27B) | Potency (TAB109) | Potency (TAB113) | Potency (TAB165)

Nc1ccc(N=Nc2ccccc2)c(N)n1
active: Potency (GB4) 13500 nM
inactive: Potency (HB3) | Potency (ICS) | Potency (JCK) | Potency (P93_24) | Potency (P94_40) | Potency (PAD) | Potency (PC15) | Potency (PC26) | Potency (PC49) | Potency (SC27B) | Potency (TAB113) | Potency (TAB165) | Potency (W2) | outcome (CRL-7250) | max response (HEK293) 4.3%

O=C(O)Cc1cc(I)c(Oc2ccc(O)c(I)c2)c(I)c1
inactive: Potency (ECU) | Potency (FAB9) | Potency (GB4) | Potency (HB3) | Potency (ICS) | Potency (JCK) | Potency (N140) | Potency (P93_24) | Potency (P94_40) | Potency (PAD) | Potency (PC15) | Potency (PC26) | Potency (PC49) | Potency (SC27B) | Potency (TAB109) | Potency (TAB113) | Potency (TAB165) | Potency (W2) | outcome (CRL-7250)

CS(=O)(=O)OCC(O)C(O)COS(C)(=O)=O (configuration not stated)
inactive: Potency (ECU) | Potency (FAB9) | Potency (GB4) | Potency (HB3) | Potency (ICS) | Potency (JCK) | Potency (N140) | Potency (P93_24) | Potency (P94_40) | Potency (PAD) | Potency (PC15) | Potency (PC26) | Potency (PC49) | Potency (SC27B) | Potency (TAB109) | Potency (TAB113) | Potency (TAB165)
